Test results taken from PubChem BioAssay (NCATS).
Results filed as inconclusive are left out. A call without a number means that no potency is given here. Active and inactive are the calls of the source. Calls follow the shape of the dose curve; as a rule, active = well fitted inhibition curve with a large enough effect; inconclusive = small, poorly fitted or top-dose-only effect; inactive = flat fitted curve, though single readings scatter.

Assays:
Assay in all cases: qHTS profiling for inhibitors of Plasmodium falciparum proliferation (AID 504749); also: nearly all actives have a fitted effect of over 60% in size
Conditions in all cases: P. falciparum in erythrocytes, SYBR Green DNA, 72 h; series mostly up to 28.7 µM
CP203 = system: CP203
Method in brief: (§1)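 P. falciparum-infected erythrocytes (0.3% parasitemia, 2.5% hematocrit final) were exposed to compounds for 72 h at 37 C in 5% CO2, then lysed with SYBR Green buffer overnight at room temperature; parasite DNA fluorescence was normalized to artemisinin and DMSO controls.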

CP215 = system: CP215
Method in brief: as §1

CP217 = system: CP217
Method in brief: as §1

CP237 = system: CP237
Method in brief: as §1

CP238 = system: CP238
Method in brief: as §1

CP247 = system: CP247
Method in brief: as §1

CP250 = system: CP250
Method in brief: as §1

CP252 = system: CP252
Method in brief: as §1

CP256 = system: CP256
Method in brief: as §1

CP260 = system: CP260
Method in brief: as §1

CP262 = system: CP262
Method in brief: as §1

CP265 = system: CP265
Method in brief: as §1

CP266 = system: CP266
Method in brief: as §1

CP268 = system: CP268
Method in brief: as §1

CP269 = system: CP269
Method in brief: as §1

CP286 = system: CP286
Method in brief: as §1

CP291 = system: CP291
Method in brief: as §1

CP297 = system: CP297
Method in brief: as §1

CP305 = system: CP305
Method in brief: as §1

CP211 = system: CP211
Method in brief: as §1
Potency is read from the fitted curve at half-maximal effect.

| Compound | Potency (CP203) | Potency (CP215) | Potency (CP217) | Potency (CP237) | Potency (CP238) | Potency (CP247) | Potency (CP250) | Potency (CP252) | Potency (CP256) | Potency (CP260) | Potency (CP262) | Potency (CP265) | Potency (CP266) | Potency (CP268) | Potency (CP269) | Potency (CP286) | Potency (CP291) | Potency (CP297) | Potency (CP305) | Potency (CP211) |
| --- | --- | --- | --- | --- | --- | --- | --- | --- | --- | --- | --- | --- | --- | --- | --- | --- | --- | --- | --- | --- |
| CNC(=O)OCC[N+](C)(C)C | inactive | inactive | inactive | inactive | inactive | inactive | inactive | inactive | inactive | inactive | inactive | inactive | inactive | inactive | inactive | inactive | inactive | inactive | inactive |  |
| OC(c1ccccc1)(c1ccccc1)C1CN2CCC1CC2 (configuration not stated) | inactive |  | inactive |  | inactive |  | inactive | inactive | inactive |  | inactive | inactive |  | inactive | inactive | inactive | inactive |  | inactive | inactive |
| COC1=CC=C2[C@H]3Cc4ccc(OC)c5c4[C@@]2(CCN3C)[C@H]1O5 | inactive | inactive | inactive |  | inactive | inactive | inactive | inactive | inactive | inactive | inactive | inactive | inactive | inactive | inactive | inactive | inactive | inactive | inactive | inactive |
| O=C1CN=C(c2ccccc2)c2cc(Cl)ccc2N1CC1CC1 |  | inactive | inactive | inactive | inactive |  | inactive | inactive | inactive |  | inactive | inactive | inactive | inactive | inactive |  | inactive | inactive | inactive | inactive |
| CNC(=O)Oc1ccccc1C(=O)Nc1ccccc1 | inactive |  |  | inactive | inactive |  | inactive | inactive |  | inactive |  | inactive | inactive | inactive | inactive | inactive | inactive |  | inactive | inactive |
| CN1CCCC(=C(c2cccs2)c2cccs2)C1 |  |  |  | 4.47 µM (active) |  |  | inactive |  | inactive |  |  |  | inactive |  | inactive |  |  |  |  |  |
| COc1ccc2c3c1O[C@H]1C(=O)CC[C@H]4[C@@H](C2)N(C)CC[C@]314 | inactive |  | inactive | inactive | inactive | inactive | inactive | inactive | inactive | inactive | inactive | inactive |  | inactive | inactive | inactive | inactive | inactive | inactive | inactive |
| CCCC(=O)OC(C(Cl)(Cl)Cl)P(=O)(OC)OC (configuration not stated) | inactive |  | inactive | inactive | inactive | inactive | inactive | inactive |  | inactive | inactive | inactive | inactive | inactive | inactive | inactive | inactive | inactive | inactive |  |
| CCC1C(C)=NN=C(c2ccc(OC)c(OC)c2)c2cc(OC)c(OC)cc21 (configuration not stated) | inactive |  | inactive |  | inactive | inactive | inactive | inactive | inactive | inactive | inactive | inactive | inactive | inactive | inactive |  | inactive |  | inactive |  |
| CC1CCC(C(C)C)C(OC(=O)c2ccccc2N)C1 (configuration not stated) | inactive | inactive | inactive |  | inactive | inactive | inactive | inactive | inactive | inactive | inactive | inactive | inactive | inactive | inactive | inactive | inactive | inactive | inactive | inactive |
| O=C(NC(=O)c1c(F)cccc1F)Nc1ccc(Cl)c(Oc2ncc(C(F)(F)F)cc2Cl)c1 | inactive |  | inactive | inactive | inactive | inactive | inactive | inactive | inactive | inactive | inactive | inactive | inactive | inactive | inactive | inactive | inactive | inactive | inactive | inactive |
| CCOc1ccc2c3c1O[C@H]1[C@@H](O)C=C[C@H]4[C@@H](C2)N(C)CC[C@@]341 |  |  | inactive | inactive | inactive | inactive | inactive | inactive | inactive | inactive |  | inactive | inactive |  |  | inactive |  | 15.1 µM (active) |  |  |
| Cc1sc2ccccc2c1CC1=NCCN1 | inactive | inactive | inactive |  | inactive | inactive | inactive | inactive | inactive | inactive | inactive | inactive | inactive | inactive | inactive |  | inactive |  | inactive | inactive |
| C=CCC1(C(C)CCC)C(=O)N=C(S)NC1=O (configuration not stated) |  |  | inactive | inactive | inactive | inactive | inactive | inactive | inactive | inactive |  | inactive | inactive |  |  | inactive |  |  |  |  |
| Oc1cccc[c]1[Hg][Cl] |  | 10.7 µM (active) | 8.91 µM (active) | 10 µM (active) | 11.2 µM (active) | 8.91 µM (active) |  | 12.6 µM (active) | 11.2 µM (active) | 5.62 µM (active) |  | 10 µM (active) | 9.53 µM (active) | 7.57 µM (active) | 4.26 µM (active) | 7.94 µM (active) | 10.7 µM (active) | 13.5 µM (active) | 6.01 µM (active) | 9.53 µM (active) |
| O=c1[nH]c(=O)n(Cl)c(=O)n1Cl | inactive |  | inactive | inactive | inactive | inactive | inactive | inactive | inactive | inactive | inactive | inactive | inactive | inactive | inactive | inactive | inactive | inactive | inactive | inactive |
| [Cl-].[Cl-].[Hg+2] | inactive | inactive | 8.91 µM (active) |  | 10 µM (active) |  | inactive |  |  |  | inactive |  | inactive |  |  |  |  |  |  |  |

| Compound | Potency (CP203) | Potency (CP215) | Potency (CP217) | Potency (CP237) | Potency (CP238) | Potency (CP247) | Potency (CP250) | Potency (CP252) | Potency (CP256) | Potency (CP260) | Potency (CP262) | Potency (CP265) | Potency (CP266) | Potency (CP268) | Potency (CP269) | Potency (CP286) | Potency (CP291) | Potency (CP297) | Potency (CP305) | Potency (CP211) |
| --- | --- | --- | --- | --- | --- | --- | --- | --- | --- | --- | --- | --- | --- | --- | --- | --- | --- | --- | --- | --- |
| CCCN1CCCC2Cc3[nH]ncc3CC21 (configuration not stated) |  |  | inactive | inactive | inactive | inactive | inactive | inactive | inactive | inactive |  | inactive |  |  |  | inactive |  |  |  |  |
| CC12NC(Cc3ccccc31)c1ccccc12 (configuration not stated) |  | inactive |  |  |  |  | inactive |  |  |  | inactive | 8.91 µM (active) | inactive | inactive |  |  |  | 6.01 µM (active) | inactive | inactive |
| O=c1c2ccccc2[se]n1-c1ccccc1 | inactive | inactive |  |  |  |  |  | inactive | inactive | inactive | inactive |  | inactive | inactive | inactive |  | inactive | inactive | inactive |  |
| C=CCN=C=S |  |  | inactive | inactive | inactive | inactive | inactive | inactive | inactive | inactive | inactive | inactive | inactive |  |  | inactive |  |  |  |  |
| C[C@@H](Cc1ccccc1)NCCC(c1ccccc1)c1ccccc1 |  | inactive |  | inactive | inactive |  |  | inactive |  |  |  |  |  |  |  |  |  |  |  | inactive |
| C[C@H]1CCC[C@H](O)CCCCCc2cc(O)cc(O)c2C(=O)O1 | inactive |  |  |  | inactive | inactive |  | inactive | inactive |  | inactive | inactive | inactive | inactive | inactive | inactive | inactive |  | inactive | inactive |
| CCN(CC)C(=O)/C(Cl)=C(\C)OP(=O)(OC)OC |  |  | inactive | inactive | inactive | inactive | inactive | inactive | inactive | inactive | inactive | inactive |  |  |  | inactive |  | 13.5 µM (active) |  |  |
| CCC(=O)O[C@@](Cc1ccccc1)(c1ccccc1)[C@@H](C)CN(C)C | inactive | inactive | inactive | inactive | inactive | inactive | inactive | inactive | inactive | inactive | inactive | inactive | inactive | inactive | inactive | inactive | inactive | inactive | inactive |  |
| CCC1(c2ccccc2)C(=O)NC(=O)N(C)C1=O (configuration not stated) | inactive |  | inactive | inactive | inactive | inactive | inactive | inactive | inactive |  | inactive |  | inactive | inactive |  | inactive | inactive | inactive |  | inactive |
| c1csc(C2(N3CCCCC3)CCCCC2)c1 | inactive | inactive | inactive |  | inactive | inactive | inactive | inactive | inactive | inactive | inactive | inactive | inactive | inactive | inactive | inactive | inactive | inactive | inactive | inactive |
| F/C(COc1ccc2c(c1)[nH]c1ccccc12)=C1/CN2CCC1CC2 |  | inactive |  | 6.31 µM (active) | 11.2 µM (active) |  |  |  |  | 5.62 µM (active) | inactive | 8.91 µM (active) |  |  |  | 7.08 µM (active) |  |  |  |  |
| COc1ccc2c(c1OC)C(=O)OC2C1c2cc3c(cc2CCN1C)OCO3 (configuration not stated) |  |  | inactive | inactive |  | inactive | inactive | inactive | inactive | inactive |  | inactive |  |  |  | inactive |  |  |  |  |
| CCOP(=O)(OCC)O/C(=C/Cl)c1ccc(Cl)cc1Cl |  |  |  | inactive | inactive |  | inactive | inactive | inactive |  | inactive |  | inactive | inactive | inactive | inactive |  | inactive | inactive |  |
| N#CC(C#N)=Cc1cc(O)c(O)c(O)c1 |  |  |  | 8.91 µM (active) |  | 8.91 µM (active) | 11.2 µM (active) |  |  | 6.31 µM (active) | 15.1 µM (active) |  | 16.9 µM (active) |  | 10.7 µM (active) | 10 µM (active) |  | 15.1 µM (active) |  | 13.5 µM (active) |
| CCNC(C)Cc1cccc(C(F)(F)F)c1 (configuration not stated) | inactive | inactive | inactive |  | inactive | inactive | inactive | inactive | inactive | inactive | inactive | inactive | inactive | inactive | inactive | inactive | inactive | inactive | inactive | inactive |
| c1cc2c(c(NC3=NCCN3)c1)CCCC2 |  |  | inactive | inactive | inactive | inactive | inactive | inactive | inactive | inactive | inactive | inactive | inactive |  |  | inactive |  |  |  |  |
| C=CCN1CC[C@]23c4c5ccc(O)c4O[C@H]2[C@@H](O)C=C[C@H]3[C@H]1C5 | inactive | inactive | inactive | inactive | inactive |  | inactive | inactive | inactive | inactive | inactive | inactive |  | inactive | inactive | inactive | inactive | inactive | inactive | inactive |
